# Screens from PubChem.
# SARS PLP yeast = SARS-CoV PLP inhibition in yeast. S. cerevisiae expressing SARS-CoV PLpro, growth rescue. Potency, µM (titrated, usually from 32.9 µM), without a hit: at the top dose activity, positive = growth rescue, actives largely listed as activators. 330,000 compounds, 0.19% hits; calls by dose curve; also: potency is read from the fitted curve at half-maximal effect; 0% is about no effect; nearly all actives have a fitted effect of over 55% in size
# Cycloheximide cs = counter-screen for Shiga toxin inhibitors: cycloheximide protein synthesis inhibition; 300,000 compounds, 12% hits; cell reporter, cycloheximide protein synthesis inhibition counterscreen; max response, %; in the data active = max response mostly above about 13%, no sharp cut-off; inactive = mostly below about 14%; also: read at 38.3 µM for the half of the compounds with a filed dose; 0% is about no effect
# Shiga toxin inh = inhibitors of Shiga toxin in Vero cells; Vero cells, Shiga toxin protein synthesis inhibition reporter; 290,000 compounds, 9.2% hits; AID 2315; inhibition, % at 38.7 µM; in the data active = inhibition mostly above about 28%, no sharp cut-off; inactive = mostly below about 43%; also: 0% is about no effect
# NS1 function inh = influenza NS1 inhibition | Potency, µM (doses to about 46.1 µM), for inactives: at the top dose activity, positive = more growth | 270,000 compounds, 0.4% hits | AID 2326; calls by dose curve; also: potency is read from the fitted curve at half-maximal effect; actives are rising curves; nearly all actives have a fitted effect of over 50% in size
#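 S. cerevisiae expressing influenza A NS1, grown in glucose, washed, then diluted 1:100 into pH 6.0 -URA galactose medium with 23 nl compound. Growth recovery read as OD600; NS1-free strain serves as control.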
# Pf growth 48h = inhibits P. falciparum growth in the first generation, 48 h | P. falciparum luciferase growth in erythrocytes, 48 h | Potency, µM (series often up to 28.7 µM), for inactives: at the top dose activity change, negative = inhibition, actives largely listed as inhibitors | 310,000 compounds, 5.9% hits | AID 504832; also: potency is read from the fitted curve at half-maximal effect; % is scaled to controls: 0 for no effect and ±100 for the full control effect
#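 Growth was read as firefly luciferase luminescence after a 48 h, 37 C, 5% CO2 exposure of compounds to reporter-bearing P. falciparum cultures (0.1% parasitemia, 2% hematocrit final) in Albumax-supplemented RPMI 1640.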
# Pf growth 96h = P. falciparum growth inhibition at 96 hour, primary screen for plastid delayed-death inhibitors; P. falciparum luciferase reporter growth, 96 h; Potency, µM (doses to about 28.7 µM), inactives show at the top dose activity change, negative = inhibition, most hits filed as inhibitors; 320,000 compounds, 6.9% hits; AID 504834; also: potency is read from the fitted curve at half-maximal effect; % is scaled to controls: 0 for no effect and ±100 for the full control effect
#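 Infected RBCs, 2% Hct / 0.05% parasitemia final; luciferase-reporter P. falciparum; cpd 96 h, 37 C, 5% CO2; luciferase detection reagent; luminescence.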
# * marks the source's active call; other numbers are inactive results; ? = inconclusive; . = no result given; + = active, no number; [ ] = another dose, or the depositor's remark. An excerpt weighted towards active compounds, which were near 21% of everything screened. Unless noted, calls follow the shape of the dose curve; as a rule, active = well fitted inhibition curve with a large enough effect; inconclusive = small, poorly fitted or top-dose-only effect, or another doubt; inactive = no such curve, though single readings can be large or run the other way.
SMILES,SARS PLP yeast,Cycloheximide cs,Shiga toxin inh,NS1 function inh,Pf growth 48h,Pf growth 96h
NC(=O)c1nn(-c2ccccc2)nc1NC(=O)CN1CCCC1,1%,-5,17,-5%,-1%,0%
Cc1ccc(N2C(=O)c3ccccc3C2C(=O)c2cc(C)ccc2O)cc1 (configuration not stated),-14%,40*,+,-11%,2.6µM*,2.6µM*
Cc1nc2ccc(NC(=S)NC3CCCCC3)cc2nc1C,6%,42*,102*,.,143%,?
Cc1cccc(-c2ncc(CN3CCN(CCC(C)C)C(CCO)C3)cn2)c1 (configuration not stated),0%,1,13,-4%,?,?
CC1CN(C(=O)c2ccc(NS(=O)(=O)c3ccc(F)cc3)cc2)CC(C)O1 (configuration not stated),-5%,-4,-6,2%,5%,2%
Cc1ccc(NC(=O)Nc2ccc(F)cc2)nc1,5%,47*,65*,-3%,146%,2%
CCOC(=O)c1c(C)[nH]c(C(=O)N/N=C\c2ccccc2Cl)c1C,11%,20*,21,6%,?,9.3µM*
COc1ccc(OC)c(S(=O)(=O)N2CCCC(C(=O)NCc3cccnc3)C2)c1 (configuration not stated),1%,-6,4,-6%,-1%,25%
CC(C)(C)OC(=O)NS(=O)(=O)Nc1ccccc1Br,.,13,-8,.,.,.
COc1ccc(NC(=O)Cn2nnc(C(=O)NCc3cccs3)c2N)cc1Cl,-10%,-3,-2,2%,12%,5%
Cc1ccc2oc(=O)n(CCCOc3ccccc3C)c2c1,-1%,16*,45*,-6%,23%,-1%
CC(=O)N1CCN(Cc2nc(-c3cccc(Cl)c3)no2)CC1,1%,18*,43*,-1%,25%,12%
CCOc1ccc(CNC(=O)CCn2c(=O)oc3ccccc32)cc1OC,8%,-2,-14,4%,?,9.3µM*
Fc1ccc(CCNC(=S)Nc2ccc(F)c(Cl)c2)cc1,-5%,17,38,-69%,?,4%
O=c1cc(CSc2ccc([N+](=O)[O-])cc2)nc2sccn12,0%,20,68*,.,49%,?
COc1ccc2nc(N)sc2c1,-13%,13,9,-6%,31%,-2%
O=C(C[n+]1cc(-c2ccc(Br)cc2)n2c1CCCCC2)c1ccccc1,1%,-3,-12,.,1.7µM*,?
O=C(Nc1ccncc1)c1ccc(NS(=O)(=O)c2cccc(F)c2)cc1,26%,-4,-8,9%,?,?
O=c1cc(CSc2n[nH]c(-c3ccncc3)n2)nc2sccn12,0%,1,-16,.,-14%,15%
O=C(COc1ccccc1)Nc1ccccc1N1CCCCC1,-11%,-2,-17,-46%,?,4%
Cc1cc(C)n(-c2nc(SCC(=O)O)c3c4c(sc3n2)CCCC4)n1,0%,5,11,2%,?,?
COc1ccc(O)c(C(=O)c2coc(=N)c(C(=O)Nc3ccc(SC(F)F)cc3)c2)c1,1%,20,5,.,?,2.3µM*
CSc1ccccc1NC(=O)CN(C)CC(=O)c1c(C)[nH]c2ccccc12,-12%,.,.,.,4.1µM*,?
O=C(Nc1ccc(-c2cn3ccsc3n2)cc1)C1CCCC1,-11%,32*,33,-17%,48%,14%
c1cn2cc(-c3ccc4c(c3)OCO4)nc2s1,-27%,46*,95*,-138%,-18%,-18%
SMILES,SARS PLP yeast,Cycloheximide cs,Shiga toxin inh,NS1 function inh,Pf growth 48h,Pf growth 96h
COc1ccc(S(=O)(=O)N2CCCCC2)cc1NC(=O)c1ccc([N+](=O)[O-])o1,2%,23*,44*,.,?,6.6µM*
Nn1cnnc1SCC(=O)Nc1ccc(C2CCCCC2)cc1,4%,50*,81*,-15%,113%,-22%
O=C1c2ccccc2C(=O)N1CC(=O)N1c2ccccc2Sc2ccc(C(F)(F)F)cc21,-39%,-2,7,0%,9%,-1%
O=C(Nc1ccccc1O)/C(=C\c1ccccc1)NC(=O)c1ccccc1,-1%,-1,2,4%,-15%,14%
O=C(c1cc(S(=O)(=O)N2CCOCC2)ccc1Cl)N1CCc2ccccc2C1,3%,-1,-1,-5%,?,14%
COc1ccccc1CCNC(=O)C(=O)NCC1OCCCN1S(=O)(=O)c1cc(C)ccc1C (configuration not stated),-5%,-2,-2,-27%,?,?
CS(=O)(=O)c1ccc([C@H](O)[C@H](CF)NC(=O)C(Cl)Cl)cc1,.,.,.,.,?,2µM*
CCCCCN(C(=O)CCC(=O)OCc1cc(C)ccc1C)c1c(N)n(CCCC)c(=O)[nH]c1=O,-1%,.,.,.,11%,?
CCn1cc(C(=O)N2CCN(c3ccccn3)CC2)c(=O)c2cc(S(=O)(=O)N(C)C3CCCCC3)ccc21,-1%,-3,-11,.,?,?
OCCN1CCN(CCCN2c3ccccc3C=Cc3ccccc32)CC1,.,-5,-6,-13%,6.7µM*,6µM*
CCCn1c(SC(C)C(=O)N2CCOCC2)nc2ccc(Br)cc2c1=O (configuration not stated),-2%,.,.,.,-44%,?
O=S(=O)(Cc1ccccc1)N1CCc2ccccc21,-5%,13*,34*,-10%,-14%,.
CC12CCC(=O)N1C(C(=O)OCC(=O)Nc1ccc(Cl)c(Cl)c1)CS2 (configuration not stated),0%,5,-3,.,8%,37%
CC(C)(C)C(=O)c1cnc(Nc2ccccc2Cl)s1,.,59*,67*,3%,77%,157%
O=C(Nc1ccc(-c2cn3ccsc3n2)cc1)C1CC1,-13%,61*,43*,-50%,-3%,9.3µM*
CSc1ccccc1NC(=O)CCn1c(=O)oc2ccccc21,0%,-3,-11,3%,0%,7%
Cc1ccc(NC(=O)CSc2nncs2)cc1Cl,5%,.,.,.,23%,-26%
Cc1c(NC(=O)c2ccc(-c3ccc([N+](=O)[O-])cc3Cl)o2)c(=O)n(-c2ccccc2)n1C,1%,-3,-25,2%,20%,9.3µM*
Cc1ccc(NC2CCCN(C(=O)c3cccc(-c4ncc[nH]4)c3)C2)cc1C (configuration not stated),-2%,-1,-4,-7%,?,10µM*
Cc1ccc(NC(=O)Cc2c(C(=O)O)n(C)c3ccccc23)cc1F,1%,12,44,.,13%,?
Cc1cnc(NC(=O)Cc2ccccc2Cl)s1,-6%,0,17,-7%,-9%,-19%
O=c1cc(CSc2nnc(-c3ccccc3)o2)c2ccccc2[nH]1,14%,10*,5,-6%,22%,?
